Results filed as inconclusive are left out. Activity calls are given as the source filed them. Unless noted, calls follow the shape of the full dose curve.
Tests used:
[1] = molecular target: Bile acid receptor (Homo sapiens) (UniProt Q96RI1); assay: qHTS assay for small molecule agonists of farnesoid X receptor signaling (AID 588527); settings: HEK293T FXR-UAS-bla, beta-lactamase ratio, 16 h; activation: stronger effect = higher value;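 also: series mostly up to about 77 µM; 0% = vehicle basal and 100% = reference agonist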
Outline: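 Agonist-mode beta-lactamase reporter in GeneBLAzer FXR-UAS-bla HEK293T cells, titration up to 92 uM, 16 h exposure at 37 C, CCF4 fluorescence. Response scaled to DMSO (0%) and 100 uM chenodeoxycholic acid (100%), then Hill-fitted for EC50 and efficacy.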

[2] = molecular target: Glucocorticoid receptor (Homo sapiens) (UniProt P04150); assay: qHTS assay for small molecule agonists of glucocorticoid receptor signaling (AID 588532; active = well fitted curve in the direction sought with a large enough effect in the signal ratio, with a control signal flat; the % refers to the signal ratio;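 also: 100% = dexamethasone at 0.1 µM and 0% = DMSO only wells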); settings: HeLa MMTV-bla, beta-lactamase ratio, agonist, 18 h; activation: stronger effect = higher value, percent of dexamethasone control, DMSO zero
Outline: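 MMTV-bla HeLa beta-lactamase reporter cells in 1% charcoal/dextran FBS medium, compounds up to 92 uM for 18 h at 37 C, CCF4 readout; normalized to 0.1 uM dexamethasone (100%), EC50 and efficacy from Hill fits.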

[3] = molecular target: Peroxisome proliferator-activated receptor delta (Homo sapiens) (UniProt Q03181); assay: qHTS assay for small molecule agonists of peroxisome proliferator-activated receptor delta signaling (AID 588534);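 also: 0% = DMSO basal wells and 100% = positive control agonist at 10 µM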
Outline: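 Cells carrying a PPAR-delta beta-lactamase reporter were treated with compounds for 18 h at 37 °C in agonist mode. CCF4 fluorescence was read after 2 h; EC50 and efficacy from Hill fits.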

[4] = qHTS assay for small molecule antagonists of peroxisome proliferator-activated receptor delta signaling (AID 588535; active = well fitted inhibition curve with a large enough effect in the signal ratio, with a control signal flat, not every such curve was filed as active; the % refers to the signal ratio;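 as to max response: cells co-treated with a PPAR-delta agonist as stimulator during compound exposure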); settings: HEK293T PPARd-UAS-bla, beta-lactamase FRET ratio, 18 h; 460 nm channel
Outline: (§1)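 Antagonist-mode beta-lactamase reporter (GeneBLAzer PPAR-delta-UAS-bla) in HEK293T cells, 2% charcoal/dextran FBS, 4000 cells/well. Compound titrations, 18 h at 37 C; CCF4 ratio read, IC50 and efficacy from Hill fits.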

[5] = molecular target: Peroxisome proliferator-activated receptor delta (Homo sapiens) (UniProt Q03181); assay: as above
Outline: as §1

[6] = molecular target: Peroxisome proliferator-activated receptor gamma (Homo sapiens) (UniProt P37231); assay: qHTS assay for small molecule agonists of peroxisome proliferator-activated receptor gamma signaling (AID 588536; active = well fitted curve in the direction sought with a large enough effect in the signal ratio, with a control signal flat, not every such curve was filed as active; the % refers to the signal ratio;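 also: 0% = DMSO basal wells and 100% = rosiglitazone at 2 µM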)
Outline: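 Ratiometric blue/green fluorescence (405 nm excitation; 460 and 530 nm emission) from CCF4-loaded HEK293 reporter cells serves as signal. Exposure to test compounds lasts 16 h at 37 C in medium containing 1% charcoal/dextran-treated serum.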

[7] = molecular target: Peroxisome proliferator-activated receptor gamma (Homo sapiens) (UniProt P37231); assay: qHTS assay for small molecule antagonists of peroxisome proliferator-activated receptor gamma signaling (AID 588537; active = well fitted inhibition curve with a large enough effect in the signal ratio, with a control signal flat, not every such curve was filed as active; the % refers to the signal ratio;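 also: reporter cells co-stimulated with 50 nM rosiglitazone agonist during compound treatment; % of control where 0% means no effect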)
Outline: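 PPARγ-UAS-bla HEK293 cells (3000/well) in 1% charcoal/dextran-stripped FBS are treated with compound, then stimulated with 50 nM rosiglitazone for 16 h at 37 °C. Read-out is CCF4 β-lactamase fluorescence after 2 h at RT. IC50 comes from Hill fits normalised to rosiglitazone and DMSO.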

[8] = molecular target: Vitamin D3 receptor (Homo sapiens) (UniProt P11473); assay: qHTS assay for small molecule antagonists of vitamin D receptor signaling (AID 588541);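 also: receptor activated by calcitriol during compound treatment; series mostly up to about 77 µM; % is scaled to controls: 0 for no effect and ±100 for the full control effect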
Outline: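 VDR-UAS-bla HEK293T cells in 2% charcoal-stripped FBS were stimulated with 1-alpha,25-dihydroxyvitamin D3 (3 nM final) plus compound for 16 h at 37 C. The beta-lactamase CCF4 readout was normalized to 50 nM agonist and DMSO, and Hill fits gave IC50.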

[9] = molecular target: Vitamin D3 receptor (Homo sapiens) (UniProt P11473); assay: qHTS assay for small molecule agonists of vitamin D receptor signaling (AID 588543);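 also: 0% = DMSO basal and 100% = reference agonist control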
Outline: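 β-lactamase reporter, VDR-UAS-bla HEK293T, agonist mode. Cells plated 5 h at 37 °C, compound titration 16 h at 37 °C, CCF4 dye 2 h RT, ratio 460/530 nm. Hill fit → EC50, efficacy vs 50 nM 1α,25-(OH)2D3.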

[10] = molecular target: Thyroid hormone receptor beta (Homo sapiens) (UniProt P10828); assay: qHTS assay for small molecule agonists of thyroid hormone receptor beta signaling (AID 588545)
Outline: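 Agonist activity was read as beta-lactamase CCF4 fluorescence (405 ex, 460/530 em), scaled between DMSO (0%) and 10 nM T3 (100%), then Hill-fitted for EC50 and efficacy. HEK 293 TR-UAS-bla cells in 2% charcoal/dextran FBS medium were exposed 18 h at 37 C.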

[11] = qHTS assay for small molecule antagonists of retinoid X receptor alpha signaling (AID 588546; active = well fitted inhibition curve with a large enough effect in the signal ratio, with a control signal flat, not every such curve was filed as active; the % refers to the signal ratio;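 also: cells stimulated with 9-cis-retinoic acid as agonist; % is scaled to controls: 0 for no effect and ±100 for the full control effect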); settings: HEK293T RXRa-UAS-bla, beta-lactamase ratio, antagonist mode; measured here: W530 green channel, cytotoxicity proxy
Outline: (§2)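 Beta-lactamase reporter inhibition, read as CCF4 fluorescence ratio (ex 405, em 460/530 nm) after 2 h at RT. HEK293T UAS-bla cells, 2500/well, were stimulated with 9-cis-RA at 500 or 100 nM final alongside test compound for 18 h at 37 C.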

[12] = molecular target: Retinoic acid receptor RXR-alpha (Homo sapiens) (UniProt P19793); assay: as above; settings: HEK293T RXRa-UAS-bla, beta-lactamase ratio, antagonist mode
Outline: as §2

[13] = qHTS assay for small molecule agonists of the antioxidant response element (ARE) signaling pathway (AID 651741; active = well fitted activation curve with a large enough effect in the signal ratio; the % refers to the signal ratio; also: potency is read from the fitted curve at half-maximal effect)
Outline: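 CellSensor ARE-bla HepG2 cells (2,000/well) carrying ARE-driven beta-lactamase, exposed 16 h at 37 C. LiveBLAzer B/G FRET substrate added for 2 h at room temperature; fluorescence intensity read.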

[14] = qHTS assay for small molecule activators of the p53 signaling pathway (AID 651743; active = well fitted activation curve with a large enough effect in the signal ratio, not every such curve was filed as active; the % refers to the signal ratio; also: series mostly up to about 92 µM; % of control where 0% means no effect); settings: HCT-116 p53RE-bla, beta-lactamase FRET ratio, 16 h; activation: stronger effect = higher value
Outline: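 p53RE-bla HCT-116 cells carrying a beta-lactamase reporter under p53 response elements were exposed to compounds for 16 hours at 37 C. Reporter activity read as fluorescence after 2 hours at room temperature with LiveBLAzer B/G FRET substrate.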

[15] = qHTS assay for small molecule activators of the nuclear factor-kappa B (NF-kB) signaling pathway (AID 651749; active = well fitted activation curve with a large enough effect in the signal ratio; the % refers to the signal ratio; also: series mostly up to about 77 µM; % of control where 0% means no effect); settings: NF-kB-bla ME-180 cells, beta-lactamase FRET ratio, 16 h; activation: stronger effect = higher value
Outline: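 NF-kB-bla ME-180 cells carrying a beta-lactamase reporter under an NF-kB response element, 2,000 cells/well, exposed to compound for 16 hr at 37C; FRET-based beta-lactamase fluorescence read-out of pathway activation.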

[16] = qHTS assay for environmental chemicals that activate the Aryl hydrocarbon Receptor (AhR) signaling pathway (AID 651777; active = well fitted curve in the direction sought with a large enough effect; an effect the other way counts as inactive or inconclusive; also: nearly all actives have a fitted effect of over 15% in size; also: potency is read from the fitted curve at half-maximal effect; as to activation: % of control where 0% means no effect); settings: 1A2-DRE human hepatoma cells, luciferase, 24 h; activation: stronger effect = higher value
Outline: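 Luminescence (One-Glo, 30 min, room temperature) reports AhR-driven luciferase in stably transfected human hepatoma cells bearing DRE and CYP1A2 promoter. Cells (1,200/well) were treated with compound for 24 hr at 37 C in qHTS format.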

[17] = molecular target: Peroxisome proliferator-activated receptor alpha (Homo sapiens) (UniProt Q07869); assay: qHTS assay for small molecule agonists of the peroxisome proliferator-activated receptor alpha (PPARalpha) signaling pathway (AID 651778; active = well fitted curve in the direction sought with a large enough effect; an effect the other way counts as inactive or inconclusive; also: % of control where 0% means no effect); settings: PathHunter PPARalpha complementation, chemiluminescence, 6 h; max response: stronger effect = higher value
Outline: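 Enzyme-fragment complementation assay in which ligand-bound PPARalpha translocates and forms an active enzyme that generates chemiluminescence. Cells were plated overnight, exposed to compound for 6 hr at 37 C, and then given detection reagent for 60 min at room temperature.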

[18] = qHTS assay for small molecule agonists of the antioxidant response element (ARE) signaling pathway measured by Nrf2-dependant transcriptional activity - cell viability counter screen (AID 720653; active = well fitted curve in the direction sought with a large enough effect in the repeat runs; an effect the other way counts as inactive or inconclusive; also: % is scaled to controls: 0 for no effect and ±100 for the full control effect); settings: ARE-bla HepG2 viability, CellTiter-Glo ATP luminescence, 16 h; max response: stronger effect = lower value
Outline: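 ARE-bla HepG2 cells treated with compounds for 16 h at 37C; this counter screen measures viability as intracellular ATP by CellTiter-Glo luminescence after 30 min at room temperature.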

[19] = qHTS assay for cell viability of HEK293 cells (AID 743288; active = well fitted curve in the direction sought with a large enough effect; an effect the other way counts as inactive or inconclusive; also: % is scaled to controls: 0 for no effect and ±100 for the full control effect; nearly all actives have a fitted effect of over 50% in size); settings: ATP luminescence (CellTiter-Glo), 18 h; max response: stronger effect = lower value
Outline: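 Environmental chemicals tested in qHTS format against parental HEK293 cells; 18 h treatment, 37 C; read-out ATP luminescence (CellTiter-Glo), 30 min RT development.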

[20] = qHTS assay for cell viability of the p53RE-bla HCT-116 cell line (AID 743292; active = well fitted curve in the direction sought with a large enough effect; an effect the other way counts as inactive or inconclusive; also: % is scaled to controls: 0 for no effect and ±100 for the full control effect; nearly all actives have a fitted effect of over 55% in size)
Outline: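 ATP-based luminescent viability (CellTiter-Glo, 30 min RT) after 16 h compound treatment at 37 C of p53RE-bla HCT-116 cells, seeded at 4,000 cells/well and rested 5 h before dosing.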

[21] = molecular target: Nuclear receptor subfamily 1 group I member 2 (Rattus norvegicus) (UniProt Q9R1A7); assay: qHTS assay for small molecule activators of the rat pregnane X receptor (rPXR) signaling pathway (AID 651751; call rule not given here; also: 0% is about no effect); settings: rPXR reporter cells, luciferase (One-Glo), 24 h
[22] = molecular target: Glucocorticoid receptor (Homo sapiens) (UniProt P04150); assay: qHTS assay for small molecule antagonists of glucocorticoid receptor signaling (AID 588533; active = well fitted inhibition curve with a large enough effect in the signal ratio, with a control signal flat, not every such curve was filed as active; the % refers to the signal ratio; also: % is scaled to controls: 0 for no effect and ±100 for the full control effect)
Outline: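 Antagonist-mode qHTS: compound titrations added to GRE-bla HeLa cells, then dexamethasone 2 nM final; 18 h, 37 C. CCF4 FRET fluorescence normalized to dexamethasone and DMSO; IC50 from Hill fit.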

[23] = qHTS assay for small molecule agonists of retinoid X receptor alpha signaling (AID 588544); settings: HEK293T RXRa-UAS-bla, beta-lactamase reporter, 18 h; 530 nm emission;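 as to activation: 0% = DMSO basal wells and 100% = reference agonist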
[24] = molecular target: Retinoic acid receptor RXR-alpha (Homo sapiens) (UniProt P19793); assay: as above
[25] = qHTS assay for small molecule agonists of the antioxidant response element (ARE) signaling pathway measured by Nrf2-dependant transcriptional activity (AID 720636; active = well fitted curve in the direction sought with a large enough effect in the repeat runs; an effect the other way counts as inactive or inconclusive; also: % of control where 0% means no effect)
Outline: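 Nrf2-dependent transcription read as ONE-Glo luciferase signal from ARE-luc HepG2 reporter cells after 16 hr compound treatment at 37 C, 5% CO2, in assay medium with 1% dialyzed FBS.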

[26] = qHTS assay for small molecule activators of the human pregnane X receptor (PXR) signaling pathway (AID 720659; call rule not given here; also: 0% is about no effect)

Peroxisome proliferator-activated receptor delta (Homo sapiens), sequence (Q03181 whole entry, looked up): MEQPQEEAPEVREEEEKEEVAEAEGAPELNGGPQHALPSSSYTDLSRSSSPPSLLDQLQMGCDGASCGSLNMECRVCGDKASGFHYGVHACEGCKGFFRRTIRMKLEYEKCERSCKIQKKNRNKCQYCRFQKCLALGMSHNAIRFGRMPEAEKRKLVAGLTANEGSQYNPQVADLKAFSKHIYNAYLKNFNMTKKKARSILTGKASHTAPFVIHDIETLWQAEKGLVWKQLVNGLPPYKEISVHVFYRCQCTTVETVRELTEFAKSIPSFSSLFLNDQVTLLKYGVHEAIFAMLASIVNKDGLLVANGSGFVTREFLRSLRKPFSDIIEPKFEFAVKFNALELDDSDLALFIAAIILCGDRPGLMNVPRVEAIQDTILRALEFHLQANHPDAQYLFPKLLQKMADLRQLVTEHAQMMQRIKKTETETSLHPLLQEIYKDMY
Peroxisome proliferator-activated receptor gamma (Homo sapiens), sequence (P37231 whole entry, looked up): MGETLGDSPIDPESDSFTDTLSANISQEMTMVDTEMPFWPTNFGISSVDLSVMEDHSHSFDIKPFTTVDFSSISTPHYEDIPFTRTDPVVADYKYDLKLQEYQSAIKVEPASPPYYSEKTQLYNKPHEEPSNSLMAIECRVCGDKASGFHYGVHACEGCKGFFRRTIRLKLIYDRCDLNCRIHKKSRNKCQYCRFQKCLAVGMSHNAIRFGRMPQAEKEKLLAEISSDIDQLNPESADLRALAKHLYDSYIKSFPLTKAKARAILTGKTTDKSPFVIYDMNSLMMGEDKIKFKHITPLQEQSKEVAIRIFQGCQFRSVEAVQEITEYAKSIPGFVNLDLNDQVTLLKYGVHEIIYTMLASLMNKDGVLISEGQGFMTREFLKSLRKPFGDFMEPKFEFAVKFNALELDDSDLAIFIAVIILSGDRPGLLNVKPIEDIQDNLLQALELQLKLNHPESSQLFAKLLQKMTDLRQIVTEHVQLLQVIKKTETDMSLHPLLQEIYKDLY
Bile acid receptor (Homo sapiens), sequence (Q96RI1 whole entry, looked up): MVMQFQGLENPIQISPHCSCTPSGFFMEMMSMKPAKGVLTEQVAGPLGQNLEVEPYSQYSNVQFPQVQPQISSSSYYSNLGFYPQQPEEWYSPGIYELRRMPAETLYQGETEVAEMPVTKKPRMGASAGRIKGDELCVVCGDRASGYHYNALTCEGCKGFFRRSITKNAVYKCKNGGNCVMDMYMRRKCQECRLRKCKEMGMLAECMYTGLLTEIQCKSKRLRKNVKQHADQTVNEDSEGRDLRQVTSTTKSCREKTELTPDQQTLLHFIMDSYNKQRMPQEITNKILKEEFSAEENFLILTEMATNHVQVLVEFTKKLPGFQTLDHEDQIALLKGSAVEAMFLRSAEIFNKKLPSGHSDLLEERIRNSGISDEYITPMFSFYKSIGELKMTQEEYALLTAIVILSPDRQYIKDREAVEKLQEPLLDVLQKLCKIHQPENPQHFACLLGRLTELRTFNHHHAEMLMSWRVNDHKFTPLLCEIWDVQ
Glucocorticoid receptor (Homo sapiens), sequence (P04150 whole entry, looked up): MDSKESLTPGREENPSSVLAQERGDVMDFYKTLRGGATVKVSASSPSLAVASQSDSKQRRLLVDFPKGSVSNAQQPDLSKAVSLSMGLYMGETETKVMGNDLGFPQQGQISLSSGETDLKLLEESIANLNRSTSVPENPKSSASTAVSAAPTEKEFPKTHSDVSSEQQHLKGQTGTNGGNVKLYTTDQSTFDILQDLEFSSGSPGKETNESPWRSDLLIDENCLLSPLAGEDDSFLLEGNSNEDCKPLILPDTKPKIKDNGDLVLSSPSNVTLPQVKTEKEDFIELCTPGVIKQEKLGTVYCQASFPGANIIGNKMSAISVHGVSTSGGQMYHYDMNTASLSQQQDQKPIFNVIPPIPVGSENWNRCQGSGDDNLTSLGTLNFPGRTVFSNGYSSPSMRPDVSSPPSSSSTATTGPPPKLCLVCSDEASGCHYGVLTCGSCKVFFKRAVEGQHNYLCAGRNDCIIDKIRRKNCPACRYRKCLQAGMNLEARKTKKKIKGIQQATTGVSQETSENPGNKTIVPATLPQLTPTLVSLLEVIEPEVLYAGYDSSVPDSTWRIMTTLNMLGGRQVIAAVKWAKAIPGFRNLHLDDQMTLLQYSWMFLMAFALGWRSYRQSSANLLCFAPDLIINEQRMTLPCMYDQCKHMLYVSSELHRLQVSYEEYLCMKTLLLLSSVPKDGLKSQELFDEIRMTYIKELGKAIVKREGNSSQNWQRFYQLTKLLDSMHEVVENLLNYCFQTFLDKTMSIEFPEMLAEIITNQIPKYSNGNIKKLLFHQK
Retinoic acid receptor RXR-alpha (Homo sapiens), sequence (P19793 whole entry, looked up): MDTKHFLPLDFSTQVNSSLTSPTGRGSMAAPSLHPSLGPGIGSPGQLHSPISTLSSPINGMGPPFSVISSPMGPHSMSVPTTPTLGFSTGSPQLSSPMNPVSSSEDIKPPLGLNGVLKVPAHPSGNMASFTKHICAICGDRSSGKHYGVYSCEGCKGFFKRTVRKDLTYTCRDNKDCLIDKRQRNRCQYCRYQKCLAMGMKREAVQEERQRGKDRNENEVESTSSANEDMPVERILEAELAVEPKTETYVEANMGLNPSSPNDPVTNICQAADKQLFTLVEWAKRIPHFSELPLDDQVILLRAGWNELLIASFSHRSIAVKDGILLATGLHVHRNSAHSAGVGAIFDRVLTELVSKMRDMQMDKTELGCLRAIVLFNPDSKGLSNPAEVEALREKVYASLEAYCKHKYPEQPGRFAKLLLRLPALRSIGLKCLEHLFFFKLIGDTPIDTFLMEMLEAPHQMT
Vitamin D3 receptor (Homo sapiens), sequence (P11473 whole entry, looked up): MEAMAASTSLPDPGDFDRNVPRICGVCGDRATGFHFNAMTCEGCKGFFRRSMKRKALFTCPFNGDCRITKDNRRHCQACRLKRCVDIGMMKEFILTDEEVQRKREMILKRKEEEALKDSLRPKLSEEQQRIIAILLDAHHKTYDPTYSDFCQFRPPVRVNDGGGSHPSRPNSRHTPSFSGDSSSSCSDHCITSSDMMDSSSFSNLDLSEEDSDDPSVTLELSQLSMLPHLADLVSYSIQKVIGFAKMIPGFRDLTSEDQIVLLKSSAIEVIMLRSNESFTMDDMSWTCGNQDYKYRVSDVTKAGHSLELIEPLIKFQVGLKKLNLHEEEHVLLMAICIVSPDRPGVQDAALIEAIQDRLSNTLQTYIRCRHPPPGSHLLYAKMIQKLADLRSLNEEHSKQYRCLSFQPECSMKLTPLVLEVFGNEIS
Peroxisome proliferator-activated receptor alpha (Homo sapiens), sequence (Q07869 whole entry, looked up, the tested form may be a part): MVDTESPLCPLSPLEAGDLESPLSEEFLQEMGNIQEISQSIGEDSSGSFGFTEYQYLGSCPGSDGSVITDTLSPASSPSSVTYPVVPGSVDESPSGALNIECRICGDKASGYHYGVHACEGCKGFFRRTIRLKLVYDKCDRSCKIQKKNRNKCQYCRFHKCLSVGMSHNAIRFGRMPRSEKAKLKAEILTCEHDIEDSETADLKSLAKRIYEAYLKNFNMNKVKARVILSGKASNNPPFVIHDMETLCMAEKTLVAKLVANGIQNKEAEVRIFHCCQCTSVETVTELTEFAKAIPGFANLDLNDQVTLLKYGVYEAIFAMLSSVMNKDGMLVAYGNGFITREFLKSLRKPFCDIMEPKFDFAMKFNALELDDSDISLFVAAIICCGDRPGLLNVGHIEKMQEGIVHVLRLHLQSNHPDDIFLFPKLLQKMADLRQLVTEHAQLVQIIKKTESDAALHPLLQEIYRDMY
Nuclear receptor subfamily 1 group I member 2 (Rattus norvegicus), sequence (Q9R1A7 whole entry, looked up): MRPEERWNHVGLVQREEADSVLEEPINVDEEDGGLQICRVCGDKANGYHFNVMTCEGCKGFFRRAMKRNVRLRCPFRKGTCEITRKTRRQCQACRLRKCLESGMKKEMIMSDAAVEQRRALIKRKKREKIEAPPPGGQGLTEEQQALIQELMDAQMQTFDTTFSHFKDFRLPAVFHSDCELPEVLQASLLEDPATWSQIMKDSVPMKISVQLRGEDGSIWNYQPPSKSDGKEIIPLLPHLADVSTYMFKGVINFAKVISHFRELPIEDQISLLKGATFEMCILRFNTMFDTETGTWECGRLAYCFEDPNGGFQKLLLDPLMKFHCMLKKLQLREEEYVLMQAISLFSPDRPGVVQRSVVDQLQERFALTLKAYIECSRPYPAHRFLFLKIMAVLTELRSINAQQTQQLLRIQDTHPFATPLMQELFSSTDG
Thyroid hormone receptor beta (Homo sapiens), sequence (P10828 whole entry, looked up): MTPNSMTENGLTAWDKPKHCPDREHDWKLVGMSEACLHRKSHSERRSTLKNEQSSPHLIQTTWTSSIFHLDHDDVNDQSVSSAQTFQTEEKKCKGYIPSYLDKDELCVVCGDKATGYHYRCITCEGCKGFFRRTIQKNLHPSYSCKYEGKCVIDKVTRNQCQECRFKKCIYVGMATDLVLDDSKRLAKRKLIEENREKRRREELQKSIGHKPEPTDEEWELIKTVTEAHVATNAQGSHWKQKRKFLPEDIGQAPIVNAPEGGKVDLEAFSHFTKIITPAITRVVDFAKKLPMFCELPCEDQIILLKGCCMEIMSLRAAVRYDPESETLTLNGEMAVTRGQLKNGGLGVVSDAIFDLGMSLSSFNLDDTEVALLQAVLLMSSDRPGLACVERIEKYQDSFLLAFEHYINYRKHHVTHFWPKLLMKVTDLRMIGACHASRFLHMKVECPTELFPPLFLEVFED

CCS(=O)(=O)c1cccnc1S(=O)(=O)NC(=O)Nc1nc(OC)cc(OC)n1
-3.64%: max response [11]
active: Potency [13] 10.9 µM | Potency [16] 31.6 µM
inactive: activation [1] 0.0623% | activation [2] -0.845% | outcome [3] | Potency [5] | Potency [6] | Potency [7] | Potency [8] | outcome [9] | Potency [10] | max response [12] 8.72% | activation [14] -3.66% | activation [15] -1.37% | max response [17] -2.57% | max response [18] 15.3% | max response [19] -6.2% | Potency [20] | max response [21] -1.1%
-45%: max response [4]

O=C1OC(=O)c2ccccc21
inactive: activation [1] 1.95% | outcome [3]

Brc1ccc(Br)cc1
inactive: activation [1] -2.5% | activation [2] 1.41% | Potency [22] | outcome [3] | Potency [5] | Potency [6] | Potency [7] | Potency [8] | outcome [9] | Potency [24] | Potency [10] | max response [12] 9.56% | activation [14] -8.84% | activation [16] -0.254% | max response [17] -1.4% | Potency [25] | max response [18] -4.46% | max response [19] -8.04% | Potency [20] | max response [21] -2.46% | outcome [26]
-47.9%: max response [4]
0.756%: max response [23]
-5.87%: max response [11]
